Eight sequences from PMC7862700, “An all-to-all approach to the identification of sequence-specific readers for epigenetic DNA modifications on cytosine” can be followed below.

Assay in all cases: DAPPL (digital affinity profiling via proximity ligation, sequencing); 10 mM Tris-HCl pH 7.5, 50 mM NaCl, 1 mM DTT, 4% glycerol, room temperature, 30 min; GST-TFs on glutathione beads, 16-mer random dsDNA library, 0.1% formaldehyde crosslink after washing; high values mean tight binding
Common to all, as to details: protein: recombinant; tags: N-terminal GST; dsDNA, one strand shown

One assay concerns the target T1, ERF (Homo sapiens, UniProt P50548 1-548).
T1 sequence: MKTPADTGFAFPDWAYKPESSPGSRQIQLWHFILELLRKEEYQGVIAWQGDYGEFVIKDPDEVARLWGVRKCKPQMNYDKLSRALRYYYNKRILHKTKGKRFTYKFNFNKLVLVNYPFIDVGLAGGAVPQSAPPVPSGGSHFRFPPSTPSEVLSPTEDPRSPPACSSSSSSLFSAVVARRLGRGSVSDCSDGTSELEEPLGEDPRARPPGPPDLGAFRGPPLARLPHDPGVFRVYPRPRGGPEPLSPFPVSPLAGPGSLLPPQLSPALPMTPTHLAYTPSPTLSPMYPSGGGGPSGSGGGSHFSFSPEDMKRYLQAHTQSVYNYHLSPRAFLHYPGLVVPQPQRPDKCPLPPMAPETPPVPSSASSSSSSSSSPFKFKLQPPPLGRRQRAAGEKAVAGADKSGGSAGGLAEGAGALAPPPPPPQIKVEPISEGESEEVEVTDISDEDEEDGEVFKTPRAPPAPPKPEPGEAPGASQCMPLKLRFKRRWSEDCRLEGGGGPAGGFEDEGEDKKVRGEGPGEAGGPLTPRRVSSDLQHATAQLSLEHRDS
In outline:
(§1)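 Binding signal is given per hexamer as its read frequency for a factor divided by its frequency in the tag-only sample. GST-fused human transcription factors were expressed in yeast, captured on glutathione beads, barcoded with DNA and pooled with that sample, then incubated with 200 nmole of a 16-mer random double-stranded DNA library in Tris/NaCl/DTT/glycerol buffer for 30 min at room temperature. The pools were then washed, crosslinked, proximity-ligated, amplified by PCR and sequenced on an Illumina NextSeq500.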

The target of another assay is T2, ETV3L (Homo sapiens, UniProt Q6ZN32 1-361).
T2 sequence: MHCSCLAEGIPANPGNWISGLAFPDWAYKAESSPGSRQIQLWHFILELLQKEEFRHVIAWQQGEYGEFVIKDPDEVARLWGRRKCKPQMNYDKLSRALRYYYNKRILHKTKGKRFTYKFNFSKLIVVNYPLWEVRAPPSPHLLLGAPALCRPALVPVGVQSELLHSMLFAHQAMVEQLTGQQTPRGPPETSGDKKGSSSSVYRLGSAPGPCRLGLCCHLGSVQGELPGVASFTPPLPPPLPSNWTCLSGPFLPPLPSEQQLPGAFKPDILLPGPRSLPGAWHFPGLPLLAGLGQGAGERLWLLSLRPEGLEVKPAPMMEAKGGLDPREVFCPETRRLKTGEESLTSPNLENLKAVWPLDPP
Put shortly: as §1

A further assay has as its target T3, ETS2 (Homo sapiens, UniProt P15036 1-469).
T3 sequence: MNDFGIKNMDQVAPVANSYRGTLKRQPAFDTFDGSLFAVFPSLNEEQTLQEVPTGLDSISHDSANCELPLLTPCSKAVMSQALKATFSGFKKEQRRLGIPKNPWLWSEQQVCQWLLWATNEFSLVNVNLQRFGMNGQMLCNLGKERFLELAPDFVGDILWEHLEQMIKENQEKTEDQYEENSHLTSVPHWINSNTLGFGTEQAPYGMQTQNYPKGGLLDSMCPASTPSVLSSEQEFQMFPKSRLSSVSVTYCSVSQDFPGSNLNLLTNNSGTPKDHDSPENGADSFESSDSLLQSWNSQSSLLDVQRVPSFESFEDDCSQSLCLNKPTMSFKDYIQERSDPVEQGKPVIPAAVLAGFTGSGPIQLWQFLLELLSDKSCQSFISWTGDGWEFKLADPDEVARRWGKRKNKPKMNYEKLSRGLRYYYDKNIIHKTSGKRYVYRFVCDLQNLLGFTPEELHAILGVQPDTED
Put shortly:
as §1

The target of the next assay is T4, SPDEF (Homo sapiens, UniProt O95238 1-335).
T4 sequence: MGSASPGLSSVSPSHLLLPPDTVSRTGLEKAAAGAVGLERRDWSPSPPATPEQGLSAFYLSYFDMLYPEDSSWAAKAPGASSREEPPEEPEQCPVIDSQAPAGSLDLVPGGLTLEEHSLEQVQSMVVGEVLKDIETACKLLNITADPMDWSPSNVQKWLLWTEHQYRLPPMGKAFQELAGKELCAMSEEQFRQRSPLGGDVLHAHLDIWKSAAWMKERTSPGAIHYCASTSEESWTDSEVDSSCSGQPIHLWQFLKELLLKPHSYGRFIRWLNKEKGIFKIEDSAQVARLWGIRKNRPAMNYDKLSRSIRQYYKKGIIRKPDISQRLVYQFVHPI
Put shortly: as §1

The target of a further assay is T5, ETV7 (Homo sapiens, UniProt Q9Y603 1-341).
T5 sequence: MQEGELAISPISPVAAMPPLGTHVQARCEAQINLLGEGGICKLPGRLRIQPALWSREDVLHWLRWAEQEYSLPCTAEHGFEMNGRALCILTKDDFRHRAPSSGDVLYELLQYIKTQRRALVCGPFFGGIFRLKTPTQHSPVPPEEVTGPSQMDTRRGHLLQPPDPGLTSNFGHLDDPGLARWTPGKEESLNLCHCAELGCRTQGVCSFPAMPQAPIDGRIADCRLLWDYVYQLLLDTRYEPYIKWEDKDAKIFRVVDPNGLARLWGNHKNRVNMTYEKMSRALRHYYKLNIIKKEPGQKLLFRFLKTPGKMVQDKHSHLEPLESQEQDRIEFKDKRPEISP
Put shortly:
as §1

A further assay has as its target T6, ELF5 (Homo sapiens, UniProt Q9UKW6-2 1-255).
T6 sequence: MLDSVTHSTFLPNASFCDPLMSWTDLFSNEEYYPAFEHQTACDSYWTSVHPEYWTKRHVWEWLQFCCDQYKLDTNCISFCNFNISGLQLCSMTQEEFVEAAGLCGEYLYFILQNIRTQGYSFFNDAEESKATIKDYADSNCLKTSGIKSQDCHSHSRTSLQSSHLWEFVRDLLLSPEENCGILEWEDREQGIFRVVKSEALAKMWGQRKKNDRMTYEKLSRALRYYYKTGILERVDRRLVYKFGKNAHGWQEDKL
In outline: as §1

A further assay addresses T7, ETV3 (Homo sapiens, UniProt P41162-2 1-143).
T7 sequence: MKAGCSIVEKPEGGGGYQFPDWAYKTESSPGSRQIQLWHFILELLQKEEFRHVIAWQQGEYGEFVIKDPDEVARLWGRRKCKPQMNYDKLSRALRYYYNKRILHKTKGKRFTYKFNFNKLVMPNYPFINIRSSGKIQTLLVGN
In outline: as §1

For a further assay, the target named is ETV6 (Homo sapiens, UniProt P41212 1-452). In outline:
as §1

Chain of ETV6 (P41212 whole entry): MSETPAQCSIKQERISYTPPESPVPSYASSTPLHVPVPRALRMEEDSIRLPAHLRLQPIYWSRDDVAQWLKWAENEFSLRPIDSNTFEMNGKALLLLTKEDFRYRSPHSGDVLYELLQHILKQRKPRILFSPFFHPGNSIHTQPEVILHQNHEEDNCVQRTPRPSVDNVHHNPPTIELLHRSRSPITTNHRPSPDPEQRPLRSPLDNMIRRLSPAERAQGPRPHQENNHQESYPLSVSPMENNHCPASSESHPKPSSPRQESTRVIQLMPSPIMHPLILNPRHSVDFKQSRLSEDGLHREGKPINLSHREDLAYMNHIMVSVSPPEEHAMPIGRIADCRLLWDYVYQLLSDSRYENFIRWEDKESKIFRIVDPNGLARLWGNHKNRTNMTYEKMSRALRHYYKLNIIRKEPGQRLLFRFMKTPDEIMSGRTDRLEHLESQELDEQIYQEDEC

For the sequence CCGGCT, the binding signal with ERF was 1.59 fold enrichment (6-mer frequency, TF over GST control); in the assay with ETV3L, 1.69 fold enrichment (6-mer frequency, TF over GST control); in the assay with ETS2, 1.71 fold enrichment (6-mer frequency, TF over GST control); with SPDEF, 2.32 fold enrichment (6-mer frequency, TF over GST control); with ETV7, 1.74 fold enrichment (6-mer frequency, TF over GST control); in the assay with ELF5, 1.92 fold enrichment (6-mer frequency, TF over GST control). The binding signal in the assay with ETV3 was 1.7 fold enrichment (6-mer frequency, TF over GST control); with ETV6, 1.77 fold enrichment (6-mer frequency, TF over GST control).

In the case of AAACGC, the binding signal with ERF is 1.24 fold enrichment (6-mer frequency, TF over GST control); with ETV3L it was 1.18 fold enrichment (6-mer frequency, TF over GST control); with ETS2, 1.22 fold enrichment (6-mer frequency, TF over GST control); with SPDEF, 1.24 fold enrichment (6-mer frequency, TF over GST control); in the assay with ETV7, 1.17 fold enrichment (6-mer frequency, TF over GST control); with ELF5, 1.33 fold enrichment (6-mer frequency, TF over GST control). Besides, the binding signal was 1.3 fold enrichment (6-mer frequency, TF over GST control) with ETV3 and 1.35 fold enrichment (6-mer frequency, TF over GST control) with ETV6.

Regarding CCGGAT, the binding signal with ERF is 2.87 fold enrichment (6-mer frequency, TF over GST control); in the assay with ETV3L, 3.03 fold enrichment (6-mer frequency, TF over GST control); in the assay with ETS2, 3.38 fold enrichment (6-mer frequency, TF over GST control); with SPDEF, 6.71 fold enrichment (6-mer frequency, TF over GST control); with ETV7, 2.7 fold enrichment (6-mer frequency, TF over GST control); with ELF5, 3.7 fold enrichment (6-mer frequency, TF over GST control). Also, the binding signal in the assay with ETV3 was 3.64 fold enrichment (6-mer frequency, TF over GST control); with ETV6, 3.06 fold enrichment (6-mer frequency, TF over GST control).

For the sequence AATTAT, the binding signal with ERF is 1.15 fold enrichment (6-mer frequency, TF over GST control); with ETV3L, 1.26 fold enrichment (6-mer frequency, TF over GST control); in the assay with ETS2 it was 1.27 fold enrichment (6-mer frequency, TF over GST control); with SPDEF, 1.24 fold enrichment (6-mer frequency, TF over GST control); with ETV7, 1.23 fold enrichment (6-mer frequency, TF over GST control); with ELF5, 1.24 fold enrichment (6-mer frequency, TF over GST control). Moreover, the binding signal in the assay with ETV3 is 1.28 fold enrichment (6-mer frequency, TF over GST control); in the assay with ETV6 it was 1.2 fold enrichment (6-mer frequency, TF over GST control).

As for TACGAC, the binding signal with ERF is 1.18 fold enrichment (6-mer frequency, TF over GST control); with ETV3L, 1.22 fold enrichment (6-mer frequency, TF over GST control); with ETS2 it was 1.27 fold enrichment (6-mer frequency, TF over GST control); with SPDEF, 1.48 fold enrichment (6-mer frequency, TF over GST control); in the assay with ETV7, 1.18 fold enrichment (6-mer frequency, TF over GST control); with ELF5, 1.29 fold enrichment (6-mer frequency, TF over GST control). The binding signal in the assay with ETV3 is 1.33 fold enrichment (6-mer frequency, TF over GST control); in the assay with ETV6, 1.29 fold enrichment (6-mer frequency, TF over GST control).

Take CTTCGA: the binding signal in the assay with ERF was 1.41 fold enrichment (6-mer frequency, TF over GST control); with ETV3L, 1.37 fold enrichment (6-mer frequency, TF over GST control); with ETS2, 1.36 fold enrichment (6-mer frequency, TF over GST control); with SPDEF it was 1.3 fold enrichment (6-mer frequency, TF over GST control); with ETV7 it was 1.44 fold enrichment (6-mer frequency, TF over GST control); with ELF5 it was 1.27 fold enrichment (6-mer frequency, TF over GST control). Also, the binding signal with ETV3 was 1.16 fold enrichment (6-mer frequency, TF over GST control); with ETV6, 1.43 fold enrichment (6-mer frequency, TF over GST control).

CTTCCA: the binding signal with ERF was 1.55 fold enrichment (6-mer frequency, TF over GST control); with ETV3L it was 1.52 fold enrichment (6-mer frequency, TF over GST control); with ETS2, 1.45 fold enrichment (6-mer frequency, TF over GST control); in the assay with SPDEF, 1.45 fold enrichment (6-mer frequency, TF over GST control); with ETV7, 1.36 fold enrichment (6-mer frequency, TF over GST control); in the assay with ELF5, 1.64 fold enrichment (6-mer frequency, TF over GST control). Further, the binding signal with ETV3 is 1.41 fold enrichment (6-mer frequency, TF over GST control); with ETV6, 1.76 fold enrichment (6-mer frequency, TF over GST control).

On to TCAACC, for which the binding signal is 1.3 fold enrichment (6-mer frequency, TF over GST control) with ERF; 1.24 fold enrichment (6-mer frequency, TF over GST control) in the assay with ETV3L; 1.22 fold enrichment (6-mer frequency, TF over GST control) with ETS2; 1.2 fold enrichment (6-mer frequency, TF over GST control) with SPDEF; 1.07 fold enrichment (6-mer frequency, TF over GST control) in the assay with ETV7; 1.07 fold enrichment (6-mer frequency, TF over GST control) with ELF5. For the same sequence, the binding signal is 1.16 fold enrichment (6-mer frequency, TF over GST control) in the assay with ETV3 and 1.22 fold enrichment (6-mer frequency, TF over GST control) in the assay with ETV6.
